Only a selection was taken, and the strongest signals are over-represented in it overall.
How the values were obtained:
Assay in all cases: glycan array binding signal (z-score within array); higher = stronger binding
Conditions in all cases: glycan notation: IUPAC condensed, linker removed
[1] = molecular target: Gal(b1-4)GlcNAc(b1-6)[Gal(b1-3)]GlcNAc
How it was run: (§1)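 Glycan array binding is given as a within-array Z-score, which can be read as non-binding when negative. The arrays, 3228 of them, came from the Consortium for Functional Glycomics database and were retained only where the protein sequence was available. Z-scores were averaged across arrays of the same protein sequence at different concentrations or buffers and across linkers.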

[2] = molecular target: Gal3S(b1-3)[Fuc(a1-4)]GlcNAc
How it was run: as §1

[3] = molecular target: GalNAc(a1-3)Fuc(a1-2)Gal(b1-4)GlcNAc(b1-3)[GalNAc(a1-3)Fuc(a1-2)Gal(b1-4)GlcNAc(b1-6)]GalNAc
How it was run: as §1

GalNAc(a1-3)GalNAc = molecular target: GalNAc(a1-3)GalNAc
How it was run: as §1

[4] = molecular target: GalNAc(b1-3)Gal(a1-4)Gal(b1-4)GlcNAc
How it was run: as §1

GalNAc(b1-3)GalNAc = molecular target: GalNAc(b1-3)GalNAc
How it was run: as §1

GalNAc(b1-4)Gal(b1-4)Glc = molecular target: GalNAc(b1-4)Gal(b1-4)Glc
How it was run: as §1

[5] = molecular target: GalNAc(b1-4)GlcNAc(b1-3)GalNAc(b1-4)GlcNAc
How it was run: as §1

GalNAc3S(b1-4)GlcNAc3S = molecular target: GalNAc3S(b1-4)GlcNAc3S
How it was run: as §1

Glc(a1-6)Glc(a1-6)Glc = molecular target: Glc(a1-6)Glc(a1-6)Glc
How it was run: as §1

[6] = molecular target: GlcNAc(a1-3)Gal(b1-4)GlcNAc
How it was run: as §1

[7] = molecular target: GlcNAc(a1-4)Gal(b1-4)GlcNAc(b1-3)Gal(b1-4)GlcNAc
How it was run: as §1

[8] = molecular target: GlcNAc(b1-2)[GlcNAc(b1-4)]Man(a1-3)[GlcNAc(b1-4)][GlcNAc(b1-2)[GlcNAc(b1-6)]Man(a1-6)]Man(b1-4)GlcNAc(b1-4)[Fuc(a1-6)]GlcNAc
How it was run: as §1

[9] = molecular target: GlcNAc(b1-3)Gal(b1-4)GlcNAc(b1-3)Gal(b1-4)GlcNAc(b1-2)[GlcNAc(b1-3)Gal(b1-4)GlcNAc(b1-3)Gal(b1-4)GlcNAc(b1-6)]Man(a1-6)[GlcNAc(b1-3)Gal(b1-4)GlcNAc(b1-3)Gal(b1-4)GlcNAc(b1-2)Man(a1-3)]Man(b1-4)GlcNAc(b1-4)[Fuc(a1-6)]GlcNAc
How it was run: as §1

[10] = molecular target: GlcNAc(b1-3)Gal(b1-4)GlcNAc(b1-3)GalNAc
How it was run: as §1

[11] = molecular target: GlcNAc(b1-3)[GlcNAc(b1-6)]GalNAc
How it was run: as §1

[12] = molecular target: GlcNAc(b1-4)GlcNAc(b1-4)GlcNAc(b1-4)GlcNAc(b1-4)GlcNAc(b1-4)GlcNAc
How it was run: as §1

[13] = molecular target: Man(a1-3)[Man(a1-6)]Man(b1-4)GlcNAc(b1-4)GlcNAc
How it was run: as §1

[14] = molecular target: Neu5Ac(a2-3)Gal(b1-4)GlcNAc(b1-2)[Neu5Ac(a2-3)Gal(b1-4)GlcNAc(b1-4)]Man(a1-3)[GlcNAc(b1-4)][Neu5Ac(a2-3)Gal(b1-4)GlcNAc(b1-4)Man(a1-6)]Man(b1-4)GlcNAc(b1-4)GlcNAc
How it was run: as §1

[15] = molecular target: Neu5Ac(a2-3)Gal(b1-4)GlcNAc(b1-3)Gal(b1-4)GlcNAc(b1-3)GalNAc
How it was run: as §1

[16] = molecular target: Neu5Ac(a2-3)GalNAc(b1-4)GlcNAc
How it was run: as §1

Neu5Ac(a2-6)Gal = molecular target: Neu5Ac(a2-6)Gal
How it was run: as §1

[17] = molecular target: Neu5Ac(a2-6)Gal(b1-4)GlcNAc(b1-2)Man(a1-3)[GlcNAc(b1-2)Man(b1-4)GlcNAc(b1-2)Man(a1-6)]Man(b1-4)GlcNAc(b1-4)GlcNAc
How it was run: as §1

[18] = molecular target: Neu5Ac(a2-6)Gal(b1-4)GlcNAc6S
How it was run: as §1

[19] = molecular target: Neu5Ac(a2-6)GlcNAc(b1-4)GlcNAc
How it was run: as §1

[20] = molecular target: Neu5Gc(a2-3)Gal(b1-3)GlcNAc
How it was run: as §1

Neu5Gc(a2-3)Gal(b1-4)Glc = molecular target: Neu5Gc(a2-3)Gal(b1-4)Glc
How it was run: as §1

[21] = molecular target: Neu5Gc(a2-8)Neu5Ac(a2-3)Gal(b1-4)GlcNAc
How it was run: as §1

[22] = molecular target: Neu5Gc(a2-8)Neu5Gc(a2-3)Gal(b1-4)GlcNAc
How it was run: as §1

B1: Epa1-NP (Candida glabrata), Q6VBJ0 (protein)
chain: MILNPALFLNKCVCIYTTLILLLLTNGGYATSSNDISLASKDPTTFPLGCSPDITTPKKGLSMELYSYDFRKKGSYPCWDAAYLDPNYPRTGYKSHRLLAKVDGVTGNINFYYHATKGCTPQLGHLPASYNYPKPLTMTNFTMLLYGYFRPKVTGFHTFTISADDLLFVNFGAGNAFDCCRRDSSADHFGNYQAYAIWGSKTAKDELTVHLDAGVYYPIRLFYNNREYDGALSFTFKTESNENTVSDFSEYFFSLDDTEEGCPGLISYDSSCASVKTSKIIGIDYHTETPNENLVPITKTIYHLGIPCTGTTTTPLCGSGFYDPLANKCVTINTSSTSSVTKTTSHTTSKEVSFHSSISSQKTLIPKSIPSPYGPIKSQSIPTEMETSSEISSSEYAFSDVISTPSHSPYTKKHSSLNSSSYTSTVIHSLTSYSISQGIFSTSLSEQNITSKSSTDKFSTATSMSNNITQSSIIISQFSTNNENYTTTSMHTSSDKISTETLNNSISTTTSILFSNSSTILKNNTTIISSDKDTHYHPVNPTIVCSTNKTEIICASITQPSISNSNNHWSSSVLKFNSTTVRSTLPSSAGSNETSINVPFSSSTESNTSTSSTSTSNSKMVRSTLPSSAGSNETSISVPFSSSTESNTSTSSTSTSNSKMVRSTLPSSAGSNETSINVPFSSSTESNTSTSSTSTSNSKTVRSTPFSSAGIIMTSLSQRNNKSASSYASSNSKCYNTADSCRKVHSTPSYLLTSSYTSEGVDYDCSLVSTKLKINDTNCVNNKHTTKSCLKTSVTTTIPTLEIKTARKSSSNTIGLHSYPTSSPNKSISSAPIIGYISSFKTIKTASPSYQTSDLTTITTITSLNNPGSTAVENTHESNDKSRKTSSNDISSKHSVIKETKDAVESSNKSHQTNTLKCSSIIIASSSHNSYESLGGTTLTLTLSKVYSPQNNDTLPFLEISEVNPSRTVLPESSKMMQYLTSTEERNKTARNTIATNIVSISTFHFEGEGNAIRMGYTQLLLMLIGIIVMNIGT
- glycan array binding signal (z-score) [1]: 2.48
- glycan array binding signal (z-score) [2]: -0.293
- glycan array binding signal (z-score) [3]: -0.254
- glycan array binding signal (z-score) (GalNAc(a1-3)GalNAc): -0.306
- glycan array binding signal (z-score) [4]: -0.325
- glycan array binding signal (z-score) (GalNAc(b1-3)GalNAc): -0.293
- glycan array binding signal (z-score) (GalNAc(b1-4)Gal(b1-4)Glc): -0.286
- glycan array binding signal (z-score) [5]: -0.291
- glycan array binding signal (z-score) (GalNAc3S(b1-4)GlcNAc3S): -0.283
- glycan array binding signal (z-score) (Glc(a1-6)Glc(a1-6)Glc): -0.338
- glycan array binding signal (z-score) [6]: -0.317
- glycan array binding signal (z-score) [7]: -0.217
- glycan array binding signal (z-score) [8]: -0.285
- glycan array binding signal (z-score) [9]: -0.27
- glycan array binding signal (z-score) [10]: -0.287
- glycan array binding signal (z-score) [11]: -0.284
- glycan array binding signal (z-score) [12]: -0.319
- glycan array binding signal (z-score) [13]: -0.374
- glycan array binding signal (z-score) [14]: -0.295
- glycan array binding signal (z-score) [15]: -0.291
- glycan array binding signal (z-score) [16]: -0.338
- glycan array binding signal (z-score) (Neu5Ac(a2-6)Gal): -0.276
- glycan array binding signal (z-score) [17]: -0.296
- glycan array binding signal (z-score) [18]: -0.31
- glycan array binding signal (z-score) [19]: -0.281
- glycan array binding signal (z-score) [20]: -0.348
- glycan array binding signal (z-score) (Neu5Gc(a2-3)Gal(b1-4)Glc): -0.308
- glycan array binding signal (z-score) [21]: -0.286
- glycan array binding signal (z-score) [22]: -0.286
